Inconclusive results are not listed. Where a call stands in place of a potency, no number is given. Values without a mark were called inactive. Active and inactive are the calls of the source. Calls follow the shape of the dose curve; as a rule, active = well fitted cell-killing curve with a large enough effect; inconclusive = small, poorly fitted or top-dose-only effect, or effect the other way; inactive = no such curve, though single readings can be large or run the other way.
What was measured:
[1] = Quantitative High-Throughput drug screen in 47 multiple myeloma cell lines against the NCATS MIPE library collection: MM1R_ATCC cell viability assay (AID 1918981); also: nearly all actives have a fitted effect of over 35% in size
How it was run: (§1)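 MIPE 4.0 approved/investigational drugs; 500 cells/well; 48 h 37 °C humidified 5% CO2; CTG luminescence readout; DMSO = 100%, media = 0% viability.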

[2] = Quantitative High-Throughput drug screen in 47 multiple myeloma cell lines against the NCATS MIPE library collection: KMS28PE_JCRB cell viability assay (AID 1918983); also: nearly all actives have a fitted effect of over 35% in size
How it was run: as §1

[3] = Quantitative High-Throughput drug screen in 47 multiple myeloma cell lines against the NCATS MIPE library collection: KMS34_JCRB cell viability assay (AID 1918985); also: nearly all actives have a fitted effect of over 40% in size
How it was run: as §1

[4] = Quantitative High-Throughput drug screen in 47 multiple myeloma cell lines against the NCATS MIPE library collection: OCIMY7_PLB cell viability assay (AID 1918987); conditions: OCI-MY7 myeloma viability, CellTiter-Glo ATP, 48 h; viability (% of DMSO): at 45.8 µM (top of the series); also: nearly all actives have a fitted effect of over 65% in size
How it was run: as §1

[5] = Quantitative High-Throughput drug screen in 47 multiple myeloma cell lines against the NCATS MIPE library collection: OCIMY5_PLB cell viability assay (AID 1918988); also: nearly all actives have a fitted effect of over 65% in size
How it was run: as §1

[6] = Quantitative High-Throughput drug screen in 47 multiple myeloma cell lines against the NCATS MIPE library collection: OPM1_PLB cell viability assay (AID 1918989); also: nearly all actives have a fitted effect of over 40% in size
How it was run: as §1

[7] = Quantitative High-Throughput drug screen in 47 multiple myeloma cell lines against the NCATS MIPE library collection: U266_ATCC cell viability assay (AID 1919864); also: nearly all actives have a fitted effect of over 35% in size
How it was run: as §1

[8] = Quantitative High-Throughput drug screen in 47 multiple myeloma cell lines against the NCATS MIPE library collection: XG6_PLB cell viability assay (AID 1919865); also: nearly all actives have a fitted effect of over 40% in size
How it was run: as §1

[9] = Quantitative High-Throughput drug screen in 47 multiple myeloma cell lines against the NCATS MIPE library collection: VP6_DJ cell viability assay (AID 1919867); also: nearly all actives have a fitted effect of over 40% in size
How it was run: as §1

[10] = Quantitative High-Throughput drug screen in 47 multiple myeloma cell lines against the NCATS MIPE library collection: UTMC2_PLB cell viability assay (AID 1919868); conditions: CellTiter-Glo ATP luminescence, 48 h; viability (% of DMSO control): at 45.8 µM (top of the series); also: nearly all actives have a fitted effect of over 55% in size
How it was run: as §1

[11] = Quantitative High-Throughput drug screen in 47 multiple myeloma cell lines against the NCATS MIPE library collection: PE2_PLB cell viability assay (AID 1919869); also: nearly all actives have a fitted effect of over 35% in size
How it was run: as §1

[12] = Quantitative High-Throughput drug screen in 47 multiple myeloma cell lines against the NCATS MIPE library collection: RPMI8226_ATCC cell viability assay (AID 1919871); also: nearly all actives have a fitted effect of over 30% in size
How it was run: as §1

[13] = Quantitative High-Throughput drug screen in 47 multiple myeloma cell lines against the NCATS MIPE library collection: OPM2_DSMZ cell viability assay (AID 1919872); also: nearly all actives have a fitted effect of over 30% in size
How it was run: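 qHTS of the MIPE 4.0 collection: 500 myeloma cells/well, 48 h drug exposure at 37C in 5% CO2, then CellTiter-Glo for 5 min at room temperature before luminescence reading.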

[14] = Quantitative High-Throughput drug screen in 47 multiple myeloma cell lines against the NCATS MIPE library collection: KMS28BM_JCRB cell viability assay (AID 1919874); also: nearly all actives have a fitted effect of over 35% in size
How it was run: as §1

[15] = Quantitative High-Throughput drug screen in 47 multiple myeloma cell lines against the NCATS MIPE library collection: L363_DSMZ cell viability assay (AID 1918984); also: nearly all actives have a fitted effect of over 40% in size
How it was run: as §1

[16] = Quantitative High-Throughput drug screen in 47 multiple myeloma cell lines against the NCATS MIPE library collection: PCM6_Riken cell viability assay (AID 1919870); also: nearly all actives have a fitted effect of over 30% in size
How it was run: as §1

[17] = Quantitative High-Throughput drug screen in 47 multiple myeloma cell lines against the NCATS MIPE library collection: XG1_PLB cell viability assay (AID 1919866); also: nearly all actives have a fitted effect of over 35% in size
How it was run: as §1

[18] = Quantitative High-Throughput drug screen in 47 multiple myeloma cell lines against the NCATS MIPE library collection: KMS11_JCRBsus cell viability assay (AID 1919873); also: nearly all actives have a fitted effect of over 50% in size
How it was run: as §1

[19] = Quantitative High-Throughput drug screen in 47 multiple myeloma cell lines against the NCATS MIPE library collection: SKMM1_PLB cell viability assay (AID 1919863); conditions: SKMM1 myeloma viability, CellTiter-Glo ATP, 48 h; viability: hits give low values; also: nearly all actives have a fitted effect of over 35% in size
How it was run: as §1

[20] = Quantitative High-Throughput drug screen in 47 multiple myeloma cell lines against the NCATS MIPE library collection: LP1_DSMZ cell viability assay (AID 1918982); also: nearly all actives have a fitted effect of over 35% in size
How it was run: as §1
Potency is read from the fitted curve at half-maximal effect.

COc1cc(Nc2ncc(F)c(Nc3ccc4c(n3)NC(=O)C(C)(C)O4)n2)cc(OC)c1OC
Potency [1]: 6.62 µM (active)
Potency [2]: 833 nM (active)
Potency [3]: 4.69 µM (active)
Potency [4]: 743 nM (active)
Potency [5]: 6.62 µM (active)
Potency [6]: 1.87 µM (active)
Potency [7]: inactive
Potency [8]: 1.66 µM (active)
Potency [9]: 1.66 µM (active)
Potency [10]: 590 nM (active)
Potency [11]: 1.05 µM (active)
Potency [12]: 4.18 µM (active)
Potency [13]: 5.9 µM (active)
Potency [14]: inactive

CO[C@@H](C(=O)N1Cc2[nH]nc(NC(=O)c3ccc(N4CCN(C)CC4)cc3)c2C1)c1ccccc1
Potency [1]: 20.9 µM (active)
Potency [2]: 6620 nM (active)
Potency [15]: 18.7 µM (active)
Potency [4]: 332 nM (active)
Potency [5]: 6.62 µM (active)
Potency [6]: 8.33 µM (active)
Potency [8]: 20.9 µM (active)
Potency [10]: 33.2 nM (active)
Potency [11]: 20.9 µM (active)
Potency [16]: 26.4 µM (active)
Potency [14]: 1.66 µM (active)

C[N+](C)(C)CC(=O)O
Potency [1]: inactive
Potency [2]: inactive
Potency [15]: inactive
Potency [3]: inactive
Potency [7]: inactive
Potency [8]: inactive
Potency [17]: inactive
Potency [11]: inactive
Potency [16]: inactive
Potency [18]: inactive
Potency [14]: inactive

O=C(NOCC(O)CO)c1cc(Br)c(F)c(F)c1Nc1ccc(I)cc1F (centres undefined)
Potency [1]: inactive
Potency [2]: inactive
Potency [15]: inactive
Potency [4]: 16.6 nM (active)
Potency [7]: inactive
Potency [8]: 2.35 µM (active)
Potency [12]: inactive
Potency [13]: inactive

O=C(O)[C@H]1O[C@H](Oc2cc3oc(-c4ccccc4)cc(=O)c3c(O)c2O)[C@H](O)[C@@H](O)[C@H]1O
Potency [1]: 23.5 µM (active)
Potency [2]: 16600 nM (active)
Potency [15]: inactive
Potency [5]: 23.5 µM (active)
Potency [6]: 18.7 µM (active)
Potency [19]: 20.9 µM (active)
Potency [8]: inactive
Potency [9]: inactive
Potency [10]: inactive
Potency [11]: inactive
Potency [12]: 4.69 µM (active)

COc1ccc(-c2cc(=O)c3c(O)cc(O)cc3o2)cc1O
Potency [1]: 16.6 µM (active)
Potency [2]: inactive
Potency [15]: 5.9 µM (active)
Potency [3]: 20.9 µM (active)
Potency [4]: 3720 nM (active)
Potency [5]: 2.64 µM (active)
Potency [6]: 7.43 µM (active)
viability [19]: 119%
Potency [7]: 8.33 µM (active)
Potency [8]: 2.35 µM (active)
Potency [17]: 2.09 µM (active)
Potency [9]: 4.18 µM (active)
Potency [10]: 8330 nM (active)
Potency [11]: 6.62 µM (active)
Potency [16]: 3.32 µM (active)
Potency [12]: inactive
Potency [13]: inactive
Potency [18]: 26.4 µM (active)
Potency [14]: inactive

CC(C)C(=O)Oc1ccc(CO)cc1[C@H](CCN(C(C)C)C(C)C)c1ccccc1
Potency [1]: inactive
Potency [20]: inactive
Potency [3]: 18.7 µM (active)
Potency [6]: inactive
Potency [17]: inactive
Potency [11]: inactive
Potency [16]: inactive
Potency [13]: inactive
Potency [18]: inactive
Potency [14]: inactive

OC[C@H]1O[C@@H](Oc2cc(O)cc(C=Cc3ccc(O)cc3)c2)[C@H](O)[C@@H](O)[C@H]1O
Potency [1]: inactive
Potency [2]: inactive
Potency [3]: inactive
Potency [5]: 9.35 µM (active)
Potency [7]: inactive
Potency [10]: inactive
Potency [11]: inactive
Potency [12]: inactive
Potency [13]: inactive
Potency [18]: inactive
Potency [14]: inactive

CN(C)C1CCN(C(=O)c2ccc(NC(=O)Nc3nc(N4CCOCC4)nc(N4CCOCC4)n3)cc2)CC1
Potency [1]: 0.0418 µM (active)
Potency [2]: 13.2 nM (active)
Potency [3]: 0.132 µM (active)
Potency [4]: 5260 nM (active)
Potency [5]: 0.0418 µM (active)
Potency [12]: 0.0093 µM (active)
Potency [13]: 0.0209 µM (active)

CC=C(C)C(=O)O[C@H]1C(C)=C[C@]23C(=O)[C@@H](C=C(CO)[C@@H](O)[C@]12O)[C@H]1[C@@H](C[C@H]3C)C1(C)C
Potency [1]: 18.7 µM (active)
Potency [2]: 37.2 nM (active)
Potency [15]: 4.69 µM (active)
Potency [3]: 20.9 µM (active)
Potency [4]: 14800 nM (active)
Potency [6]: 4.18 µM (active)
Potency [19]: 0.0059 µM (active)
Potency [8]: 3.72 µM (active)

O=C1NC(=O)C(=Cc2cccc(C(F)(F)F)c2)S1
Potency [1]: inactive
Potency [20]: inactive
Potency [3]: inactive
Potency [5]: 26.4 µM (active)
Potency [19]: 14.8 µM (active)
Potency [8]: 20.9 µM (active)
Potency [17]: 16.6 µM (active)
Potency [12]: 7.43 µM (active)
Potency [13]: inactive
Potency [14]: inactive

O=c1ccn([C@@H]2O[C@H](CO)[C@H](O)[C@H]2O)c(=O)[nH]1
Potency [1]: inactive
Potency [20]: 14.8 µM (active)
Potency [6]: inactive
Potency [8]: inactive
Potency [17]: inactive
Potency [11]: inactive
Potency [16]: inactive
Potency [14]: inactive

C[C@H]1[C@H](NC(=O)C(=NOC(C)(C)C(=O)O)c2csc(N)n2)C(=O)N1S(=O)(=O)O
Potency [1]: inactive
Potency [20]: inactive
Potency [3]: inactive
Potency [6]: inactive
viability [19]: 114%
Potency [7]: 14.8 µM (active)
Potency [10]: inactive
Potency [11]: inactive
Potency [16]: inactive
Potency [12]: inactive
Potency [13]: inactive
Potency [18]: inactive
Potency [14]: inactive

COc1ccc(-c2coc3cc(O)ccc3c2=O)cc1
Potency [1]: inactive
Potency [20]: inactive
Potency [3]: inactive
Potency [6]: inactive
Potency [7]: inactive
Potency [8]: inactive
Potency [17]: inactive
Potency [9]: inactive
Potency [11]: inactive
Potency [16]: inactive
Potency [12]: inactive
Potency [13]: inactive
Potency [18]: 18.7 µM (active)

Reference: PubChem BioAssay (NCATS)
